Measurements reported in PubChem BioAssay (Tox21).
The source made the active and inactive calls. Calls follow the shape of the dose curve; as a rule, active = well fitted curve in the direction sought with a large enough effect in the repeat runs; inconclusive = weak or mixed curves; inactive = flat fitted curve, though single readings scatter. Positions of bridges follow the written chain, without caps; N, C: chain ends. Non-standard residues stand in square brackets, D forms with d. Residues, ends and D or L forms follow the SMILES beside them. *: point of attachment. X1 = CC[C@@H](C)[C@@H](N)C1=N[C@H](C(=O)*)CS1; d(aIle) = CC[C@H](C)[C@@H](N)C(=O)O; dOrn = NCCC[C@@H](N)C(=O)O

Test: qHTS assay to test for compound auto fluorescence at 535 nm (green) in HepG2 cells (AID 720675)
Conditions: green autofluorescence 485/535 nm, 1 h; series mostly up to 46 µM; fluorescence, % of fluorescein control: at the top concentration
From the text: National Center for Advancing Translational Sciences [NCATS]
NIH Chemical Genomics Center [NCGC]
U.S. Environmental Protection Agency [EPA]
National Institutes of Environmental Health Sciences [NIEHS]
National Toxicology Program [NTP]
U.S. Food and Drug Administration [FDA]
Compound auto fluorescence often interferes with screening of the compound library against various biological targets and signaling pathways. Some of these compounds may have fluorophoric properties. Such properties may interfere with the assay outputs resulting in false positives and/or negatives. To decrease such complications and ensure the compound activities are relevant in terms of biological response, the Tox21 10K compound library was screened for auto fluorescence.
From the fluorophores used as reporter signals in our screening assays, the auto fluorescence equivalencies of compounds against three fluorophores have been evaluated: Triamterene, Fluorescein and Rose Bengal sodium for blue, green and red fluorescence, respectively. The fluorescence intensities were measured using Excitation/Emission wavelengths at 405/460nm, 485/535nm and 540/590nm for blue, green and red labels, respectively. This assay includes the green fluorescence data.
Tox21 Assay Protocol Summary:
2,000 HepG2 cells in 5 uL of culture medium (MEM containing 10% FBS) per well were dispensed into black wall/clear bottom 1536-well plates using a Multidrop Combi Dispenser (ThermoFisher Scientific, Waltham, MA). The assay plates were incubated overnight at 37 C to allow cell attachment to the well bottom, followed by the transfer of 23 nL compound or DMSO vehicle by a pintool work station (Kalypsys , San Diego, CA). After the assay plates were incubated for 1 hr at 37 C and 5% CO2, fluorescence intensities in the assay plates were measured by an Envision (PerkinElmer, Shelton, CT) plate reader using three labels for measuring blue, green and red fluorescence at […] 460, 535 and 590 nm respectively.
% is scaled to controls: 0 for no effect and ±100 for the full control effect.

SMILES | fluorescence, % of fluorescein control | Potency
CC1CCCCN1CCCOC(=O)c1ccccc1 (stereo not given) | 0.0557% (inactive) | –
O=C(O)COc1ccc(C(=O)c2cccs2)c(Cl)c1Cl | – | inactive
COC(=O)C(CN)c1c[nH]c2ccc(OC)cc12 (stereo not given) | -0.0626% (inactive) | –
CN1C(=O)C[C@@H](C(=O)N[C@@H](Cc2cnc[nH]2)C(=O)N2CCC[C@H]2C(N)=O)NC1=O | -0.115% (inactive) | –
Nc1nc(/C(=C/CC(=O)O)C(=O)N[C@@H]2C(=O)N3C(C(=O)O)=CCS[C@H]23)cs1 | 0.0631% (inactive) | –
COc1ccc(/C=C/C(=O)Nc2ccccc2C(=O)O)cc1OC | -0.0679% (inactive) | –
CCCCCN=C(N)N/N=C/c1c[nH]c2ccc(OC)cc12 | -0.0229% (inactive) | –
CCc1cn([C@H]2C[C@H](O)[C@@H](CO)O2)c(=O)[nH]c1=O | 0.0005% (inactive) | –
CC(C)COC(=O)OCN1C(=O)CN(CCN2CC(=O)N(COC(=O)OCC(C)C)C(=O)C2)CC1=O | 0.0201% (inactive) | –
CC12CCC(C1)C(C)(C)C2=O (stereo not given) | -0.0242% (inactive) | –
CC[C@@H](C)[C@@H](N)C1=N[C@H](C(=O)N[C@@H](CC(C)C)C(=O)N[C@@H](CCC(=O)O)C(=O)N[C@@H](C(=O)N[C@@H]2CCCCNC(=O)[C@@H](CC(N)=O)NC(=O)[C@@H](CC(=O)O)NC(=O)[C@@H](Cc3cnc[nH]3)NC(=O)[C@@H](Cc3ccccc3)NC(=O)[C@@H]([C@H](C)CC)NC(=O)[C@@H](CCCN)NC2=O)[C@@H](C)CC)CS1 (X1-LE[d(aIle)][dK][dOrn][dI][dF][dH][dD][dN]; lactam 4-C) | – | inactive
CNC(=O)OCc1cccc(COC(=O)NC)n1 | -0.129% (inactive) | –
CC(C)(COP(=O)(O)OP(=O)(O)OC[C@H]1O[C@@H](n2cnc3c(N)ncnc32)[C@H](O)[C@@H]1OP(=O)(O)O)C(O)C(=O)NCCC(=O)NCCS (stereo not given in full) | -0.003% (inactive) | –
O=C(O)/C=C/C(O)c1ccc(Cl)cc1 (stereo not given) | -0.12% (inactive) | –
CCCCC[C@H](O)/C=C/[C@@H]1[C@@H](C/C=C\CCCC(=O)O)[C@@H](O)C[C@H]1O | – | inactive
CC(C)CCC[C@@H](C)[C@H]1CC[C@H]2[C@@H]3CC=C4C[C@@H](O)CC[C@]4(C)[C@H]3CC[C@]12C | 0.0411% (inactive) | –
CO/N=C(\C(=O)N[C@@H]1C(=O)N2C(C(=O)[O-])=C(C[n+]3cccc4c3CCC4)CS[C@H]12)c1csc(N)n1 | 0.0095% (inactive) | –
CNCC(=O)N[C@@H](CCCN=C(N)N)C(=O)N[C@H](C(=O)N[C@@H](Cc1ccc(O)cc1)C(=O)N[C@H](C(=O)N[C@@H](Cc1cnc[nH]1)C(=O)N1CCC[C@H]1C(=O)N[C@@H](C)C(=O)O)C(C)C)C(C)C | -0.0516% (inactive) | –
FC(F)(F)COCC(F)(F)F | -0.0076% (inactive) | –
COc1cc2c(cc1O)CCN[C@]21CS[C@@H]2c3c(OC(C)=O)c(C)c4c(c3[C@H](COC1=O)N1[C@@H]2[C@H]2c3c(cc(C)c(OC)c3O)C[C@@H]([C@@H]1O)N2C)OCO4 | – | inactive

SMILES | fluorescence, % of fluorescein control | Potency
CC1(C)S[C@@H]2[C@H](NC(=O)[C@@H](NC(=O)N3CCNC3=O)c3ccccc3)C(=O)N2[C@H]1C(=O)O | -0.213% [at 18.6 µM] (inactive) | –
CC1=C(/C=C/C(C)=C/C=C/C(C)=C\C(=O)O)C(C)(C)CCC1 | 0.196% [at 91.3 µM] (inactive) | –
CCCn1c(=O)[nH]c(=O)c2[nH]cnc21 | -0.0757% (inactive) | –
COc1cc2c(cc1OC)[C@@H](Cc1cc(OC)c(OC)c(OC)c1)[N+](C)(CCCOC(=O)CC/C=C/CCC(=O)OCCC[N+]1(C)CCc3cc(OC)c(OC)cc3[C@H]1Cc1cc(OC)c(OC)c(OC)c1)CC2 (stereo not given in full) | – | inactive
CCCCCCCCOC(=O)c1cc(O)c(O)c(O)c1 | -0.0234% [at 91.3 µM] (inactive) | –
C=CC1=C(C(=O)O)N2C(=O)[C@@H](NC(=O)/C(=N\O)c3csc(N)n3)[C@H]2SC1 (stereo in doubt) | – | inactive
O=C1CCC/C=C\CCCCCCCCCC1 | 0.018% [at 91.3 µM] (inactive) | –
Cc1cc(Br)ccc1NC(=O)CCl | -0.0726% [at 91.3 µM] (inactive) | –
Nc1cc(Cl)c(NC2=NCCN2)c(Cl)c1 | 0.0685% (inactive) | –
CN1[C@@H](CC(=O)c2ccccc2)CCC[C@H]1C[C@H](O)c1ccccc1 | 0.238% (inactive) | –
C[C@@H]1C(=O)NC2=Nc3cccc(Cl)c3CN21 | -0.0022% (inactive) | –
C=C1C(CCl)(CCl)C2(Cl)C(Cl)C(Cl)C1(Cl)C2(Cl)Cl (stereo not given) | – | inactive
CCN(CC)CCOC[C@H]1O[C@@H](O)[C@H](OCCN(CC)CC)[C@@H](O)[C@@H]1O | 0.0069% (inactive) | –
CN(C)CCC(O)(c1ccccc1)c1ccccc1Cl (stereo not given) | -0.11% (inactive) | –
COc1cc2c(c(OC)c1OC)-c1c(cc3c(c1OC)OCO3)C[C@@H](C)[C@](C)(O)C2 | – | inactive
O=[N+]([O-])c1ccc(O)c2ncccc12 | 0.0184% (inactive) | –
C[N+]1(CCCCC[N+]2(C)CCCC2)CCCC1 | 0.0005% (inactive) | –
CSCC[C@H](NC(=O)[C@H](Cc1ccc(OS(=O)(=O)O)cc1)NC(=O)[C@@H](N)CC(=O)O)C(=O)NCC(=O)N[C@@H](Cc1c[nH]c2ccccc12)C(=O)N[C@@H](CCSC)C(=O)N[C@@H](CC(=O)O)C(=O)N[C@@H](Cc1ccccc1)C(N)=O | – | inactive
CO[C@H](C(=O)[C@@H](O)[C@@H](C)O)C1Cc2cc3cc(O[C@H]4C[C@@H](O[C@H]5C[C@@H](O)[C@H](O)[C@@H](C)O5)[C@@H](O)[C@@H](C)O4)c(C)c(O)c3c(O)c2C(=O)[C@H]1O[C@H]1C[C@@H](O[C@H]2C[C@@H](O[C@H]3C[C@](C)(O)[C@H](O)[C@@H](C)O3)[C@H](O)[C@@H](C)O2)[C@H](O)[C@@H](C)O1 (stereo not given in full) | – | inactive
C[C@H](Cc1ccc(O)c(O)c1)[C@@H](C)Cc1ccc(O)c(O)c1 | 0.114% (inactive) | –
